Experimental findings from ChEMBL document CHEMBL4513216, “Probing the Open Global Health Chemical Diversity Library for Multistage-Active Starting Points for Next-Generation Antimalarials” (ACS Infect Dis, 2020) are described below.

Among all 69,000 compounds or so, about 8,600 (12%) showed an effect of 50% or more. Many of the other results were omitted from the sample, so strong results are more common in it than they were.

The assay has as its system Plasmodium berghei. In words: Screen against P. berghei liver stage (PbLuc), transformed with Luciferase, at 10uM. In kind it is functional, HepG2. The note with it: tested at 10 uM.
On to `CN1CCCC(c2cccc(CCC(N)=O)n2)C1` (stereo not drawn), for which the INHIBITION is -4.51%.

With `Cc1cc(CN(C)C(=O)CN2CC3(CCNCC3)OC2=O)n(C)n1`, the INHIBITION came out at 64.8%. Regarding `COc1cccc(NC(=O)N2CCC(O)(C(F)(F)F)C2)c1` (stereo not drawn), the INHIBITION is 79.1%. As for `CNC(=O)[C@H]1CC[C@@H]2[C@@H](CCN2C(=O)N(C)C)O1`, the INHIBITION was 15.7%. Under `CCn1ccnc1CN(C)c1cc(C2CCCNC2)nc(C)n1` (stereo not drawn) stands 4.41%; under `CC(C)Cc1cc(NC(=O)c2ccncc2)n(C)n1`, 48.4%; under `O=C(c1ccncc1)N1CCCn2c(CN3CCCCC3)nnc2C1`, 31.8%.

As for `Cc1nc(C)n(CC2CN(Cc3cscn3)CCO2)n1` (stereo not drawn), the INHIBITION was 21.935%. Under `CCOCCCC(=O)NCC(c1ccccc1)N1CCc2sccc2C1` (stereo not drawn) stands 27.6%; under `CCCNC(=O)C1CCCN(Cc2csc(C(C)(C)C)n2)C1` (stereo not drawn), -62.8%.

For the molecule `O=C(CN1CC(n2cccn2)C1)NCCc1ccc(F)cc1`, the INHIBITION was -19.4%. Regarding `Cc1cc(C)c(C(=O)NCCNc2ncnc3ccccc23)c(=O)[nH]1`, the INHIBITION is -21.6%.

For the molecule `CCc1noc(CN2CCC(C(=O)Nc3cnn(CC)c3)CC2)n1`, the INHIBITION is 5.9%. Under `COC(=O)c1cccc(C(=O)N2CCCCC2CCn2ccnc2C)c1` (stereo not drawn) stands 17.3%; under `O=C(c1cc(C2CC2)[nH]n1)N1CCN(c2nccs2)CC1`, 6.02%. Under `O=C(NCCn1ccc(-c2ccccn2)n1)c1ccncc1` stands 31.2%; under `CC(=O)NCC(=O)N1Cc2c(-c3cccc(C)c3)nc(N)nc2C1C` (stereo not drawn), 34%. Regarding `COC(=O)COn1c(OC)nc2ccccc2c1=O`, the INHIBITION amounted to 52.5%. Under `Cc1cnn(CC2CN(CCCS(C)(=O)=O)CCO2)c1` (stereo not drawn) stands -12.1%; under `Cc1ccc(C(=O)N2C[C@@H](NS(C)(=O)=O)[C@H](C(C)C)C2)cc1O`, 18%. On to `O=C(C1CCCC1)N1CCCC(c2cccc(-n3ccnc3)n2)C1` (stereo not drawn), for which the INHIBITION worked out at 63.4%. Under `Cc1ccc(NCc2ccc(C#N)cc2)c(CN(C)C)c1` stands 86.7%; under `CC(=O)N1CCCC2(CN(Cc3ccc(F)cc3)CCO2)C1` (stereo not drawn), -0.813%.

As for `C=C(C)CSc1nnc(CCNC(=O)OC(C)(C)C)o1`, the INHIBITION is recorded as -0.532%. Under `Cc1cc(C[C@@H]2CCC[C@H]2NCc2ccccc2C(F)(F)F)on1` stands 70.5%; under `Cc1cc(C2CCCN(CCC(=O)N3CCc4ccccc43)C2)n[nH]1` (stereo not drawn), 1.04%. Under `Cc1n[nH]c(C)c1-c1nccnc1CC1CCN(S(C)(=O)=O)C1` (stereo not drawn) stands -3.31%. Under `COc1ccc(CNC(C)Cn2cccn2)cc1OC` (stereo not drawn) stands 27.8%.

On to `CC(C)n1cc(CN2CCCN(C(=O)C(C)n3cncn3)CC2)cn1` (stereo not drawn), for which the INHIBITION came to 26.4%. Under `Cc1c(OCC(=O)NCc2ccccc2Cl)c(=O)ccn1C` stands 39.6%; under `Cc1nc(C)n(C2CCCN(C(=O)c3csc(C(C)C)n3)C2)n1` (stereo not drawn), 40.3%; under `COc1c(C2CCCN2C(=O)c2scnc2C)c(C)nn1C` (stereo not drawn), 25.1%. Under `COc1c(CNCCNC(=O)c2cccc(C)c2)c(C)nn1C` stands 33.8%; under `CCc1nc(CN2CCCN(C(=O)c3cnc(C)cn3)CC2)cs1`, 10.733%; under `CC(C)=CCCC1(C)CCC(=O)N(CCNc2nc(C)cc(=O)[nH]2)C1` (stereo not drawn), 18.5%. Turning to `Cc1cn(CC(=O)Nc2cc(C(C)C)nn2C)cn1`, the INHIBITION was -0.273%. On to `Cn1cc(Br)c(C(=O)NCCCn2cc(Br)cn2)n1`, for which the INHIBITION stood at -16.3%.

Take `CO[C@@H]1CC[C@H]2[C@H]1OCCN2C(=O)c1ccc(C)nc1`: the INHIBITION amounted to 67%.

For `NCCc1cc(N2CCOCC2)nc(NC2CC2)n1`, the INHIBITION is 18.25%. Under `CN(C(=O)NCc1ccsc1)C1CCN(c2ccccc2)C1=O` (stereo not drawn) stands -10.2%; under `CC1CCN(CCCNC(=O)C2CCCCC2)CC1`, -32.3%; under `CC(C)NC(=O)N1CCCC2(CCN(c3ccccc3)C2=O)C1` (stereo not drawn), -20.8%. With `CC(C)(N)c1cn(C2CCN(c3ncccc3Cl)CC2)nn1`, the INHIBITION is recorded as 30.4%.

For the molecule `COc1ccccc1OCCCc1cc(C#N)ccn1`, the INHIBITION is listed as 45.7%. Under `COc1cccc(C(=O)N2CCc3ncnc(C)c3CC2)c1` stands -34.9%; under `c1cc(CN2CCO[C@H]3[C@H](OCCN4CCCC4)CC[C@@H]32)co1`, 48%. Under `CC(C)n1cnnc1C1CCCN(S(=O)(=O)c2c[nH]cn2)C1` (stereo not drawn) stands 36.3%; under `O=C(CCCNc1ncccn1)N1CCCC(n2ccnc2)C1` (stereo not drawn), -17.6%; under `CCCc1noc(C(C)S(=O)(=O)Cc2nc(C3CC3)no2)n1` (stereo not drawn), 22.2%. Under `O=C(NCc1cccnc1-n1cncn1)c1cc(Cl)ccn1` stands 38.5%; under `CC(=O)c1cc(Br)cc(F)c1OCC(=O)NC(C)C`, 56.9%. `Cc1noc([C@@H]2C[C@@H]3CCN(CC4CC4)C[C@H]3O2)n1`: the INHIBITION was found to be -6.39%.

Consider `NC(=O)C1CCN(C(=O)c2cc(-n3cnnn3)ccc2Cl)CC1`, for which the INHIBITION was determined as 28.4%.
